Several values for one entry are separate records, joined by “and”; a condition that tells them apart may be missing. Equal entries are not always repeated. Screen size: about 360,000 compounds; about 800 (0.22%) were called active. The sample holds actives, similar compounds and a random draw of the others, so the mix is not that of the screen. Values without a mark were called inactive.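 Rule for the calls: active = activation of at least 8% versus controls, or a plate z-score of at least 8; inactive = the rest.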
Test: compounds raising alpha-dystroglycan glycosylation – uHTS, Pro5-aDG cells, AlphaScreen, primary screen (AID 624168);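 note: Pro5 are CHO cells carrying HIG-tagged alpha-DG that lacks glycosylation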
Settings: alpha-DG glycosylation AlphaScreen (IIH6), at 10 µM, stronger effect = higher value, 0% Pro5, 100% B10-LARGE cell signal

| SMILES | activation |
| --- | --- |
| COc1ccc(F)cc1S(=O)(=O)N1CCCCC1 | -0.1% |
| CC(C)(C)c1cc(C(=O)N/N=C/c2ccc([N+](=O)[O-])s2)n[nH]1 | 2.7% (active) |
| COc1cccc(-c2nnc(NC(=O)c3ccc(S(=O)(=O)N(CC(C)C)CC(C)C)cc3)o2)c1 | 6.1% (active) |
| Cc1ccsc1/C=N/NC(=O)Cc1cc(=O)[nH][nH]1 | -0.1% |
| CC1=C(C(=O)NC2CC(C)(C)Cc3c2cnn3-c2ccc(C)cc2)OCCO1 (stereo unspecified) | 0.4% |
| Fc1ccc(OCc2nn3c(Cn4nnc5ccccc54)nnc3s2)cc1 | 0.5% |
| Cc1ccc(NC(=O)c2sccc2C)cc1[N+](=O)[O-] | 0% |
| O=C(c1ccc(N2CCCC2=O)cc1)N1CCN(c2ccc(C(F)(F)F)cc2[N+](=O)[O-])CC1 | 7% (active) |
| CC(=O)N(c1ccc2oc(=O)sc2c1)S(=O)(=O)c1ccc(C)cc1 | 0% |
| CCn1cc(CN2CCC(C(=O)Nc3cccc(-c4cccc(Cl)c4)c3)CC2)c(C)n1 | 7.1% (active) |
| Clc1cc(NC2CCCCC2)ncn1 | 0.2% |
| O=C(Nc1ccc(-n2ccnc2P(=O)(O)c2ccccc2)cc1)c1ccccc1Br | -0.1% |
| C[C@H](CO)N1C[C@H](C)[C@H](CN(C)C(=O)Nc2ccc(C(F)(F)F)cc2)Oc2c(NC(=O)c3ccncc3)cccc2C1=O | -0.2% |
| CN1OC(COC(=O)c2ccc(Cl)cc2)CC1c1ccccc1 (stereo unspecified) | 0.1% |
| COCCCNC(=S)N(CCN(C)C)Cc1cc2cc3c(cc2[nH]c1=O)OCCO3 | -0.2% |
| COc1ccc(CC(=O)OC(C)C(=O)Nc2ccc(S(N)(=O)=O)cc2)cc1 (stereo unspecified) | 0.1% |
| Cc1ccccc1NC(=O)CCNS(=O)(=O)c1ccc2[nH]c(=O)oc2c1 | -0.2% |
| Cc1nn(-c2ccccc2)c2c1C(c1cccc([N+](=O)[O-])c1)N(c1ccccc1)C(=O)N2 (stereo unspecified) | -0.2% |
| CC(C)N(C(=O)CSc1nc(COc2ccccc2)nc2ccccc12)C(C)C | 0.2% |
| O=C(N1CCCCC1)N1CCN(C(=O)N2CCCCC2)CC1 | -0.2% |
| CCOc1ccccc1Nc1nnc(SCC(=O)Nc2cc(C)on2)s1 | -0.2% |
| COc1ccc(NC(=O)CSc2nnc(C3CC3)n2C)cc1S(=O)(=O)N1CCCCC1 | -0.1% |
| CC(=O)Oc1cccc(N2C(=O)C3CC=C(Cl)CC3C2=O)c1 (stereo unspecified) | 2.9% (active) |

| SMILES | activation |
| --- | --- |
| O=C(C1CCCN(S(=O)(=O)c2ccc([N+](=O)[O-])cc2)C1)N1CCCCC1 (stereo unspecified) | 0.9% |
| COc1ccccc1OCCn1c(SCC(N)=O)nc2ccccc21 | 0% |
| COc1ccc(CC(=O)NC2CCSc3ccccc32)cc1OC (stereo unspecified) | 0.1% |
| Cc1ccc(C(NC(=O)C2CCN(CCOc3ccc(Cl)cc3Cl)CC2)c2ccccn2)cc1 (stereo unspecified) | 0.4% |
| CCOC(=O)c1ccc(NC(=O)CCn2c(=O)oc3ccccc32)cc1 | 0% |
| Cc1ccc(N2C(=O)SC(N(CC(=O)O)c3ccc(C)cc3)C2=O)cc1 (stereo unspecified) | 1.3% |
| Cc1[nH][nH]c(=O)c1C(c1ccc(-c2ccc(Cl)cc2)o1)c1c(C)[nH][nH]c1=O | 0% |
| Cc1ccc(NC(=O)CN(C)CC(=O)Nc2cccc(F)c2)cc1[N+](=O)[O-] | 10% (active) |
| Cc1cccn2c(=O)nc(SCC(=O)NCc3ccccc3Cl)nc12 | 0.1% |
| Cc1c(CCOC(=O)CC23CC4CC(CC(C)(C4)C2)C3)sc[n+]1Cc1ccc([N+](=O)[O-])cc1 | 0.1% and -0.2% |
| O=C(Nc1cccc(-c2cccc(Cl)c2)c1)C1CCN(C2CCC2)CC1 | 1.9% |
| CCCCN(CC)CCCNC(=O)c1ccc(CSc2nc3ccncc3[nH]2)cc1 | -0.1% |
| O=C(O)c1ccccc1-c1cccc2nncn12 | 0.1% |
| CCCCN(CC)C(=O)C1CCCN(S(=O)(=O)c2cccc3nsnc23)C1 (stereo unspecified) | -0.1% |
| Fc1cccc(Cl)c1COc1ccc(-c2nnco2)cc1 | -0.1% |
| CNC1(c2nnnn2-c2c(C)cccc2C)CCOC(C)(C)C1 (stereo unspecified) | 0.1% |
| CN1CCN(S(=O)(=O)c2cccc(C(=O)Nc3cccc(S(N)(=O)=O)c3)c2)CC1 | -0.1% |
| Cc1nn(Cc2ccc(Cl)cc2)c(Cl)c1/C=N/NC(=O)CNc1ccccc1F | 0.9% |
| CCOC(=O)c1cc2sccc2n1Cc1ccc(C#N)cc1 | 0% |
| COc1ccc(CC(NC(C)=O)C(=O)NC2CCN(C(=O)c3ccc(OC)c(OC)c3)CC2)cc1OC (stereo unspecified) | -0.3% |
| COCCc1nn2c(=O)cc(COC(=O)c3cc(OC)c(OC)c(OC)c3)nc2s1 | -0.1% |
| O=C(NCCN1CCOCC1)Nc1cccc(Cl)c1 | -0.1% |
| CCOc1ccc(C(=O)Nc2cccc(SC)c2)cc1 | 0.3% |

| SMILES | activation |
| --- | --- |
| N#Cc1cnn2cc(CCN3CCOCC3)c(-c3ccc(F)cc3)nc12 | -0.1% |
| O=C1CC(Cc2ccccc2)C(=O)N1c1ccc(Cl)cn1 (stereo unspecified) | -0.3% |
| O=C(NC(c1ccc(Cl)cc1)c1cnccn1)C1CCN(Cc2ccc(Cl)cc2)CC1 (stereo unspecified) | 0.1% |
| Cc1cccc(OCC(O)CN2CCN(S(=O)(=O)c3ccc(C)cc3C)CC2)c1 (stereo unspecified) | 0.1% |
| COc1ccc(NC(=O)CSc2nnc(-c3ccccc3F)n2C2CC2)cc1S(N)(=O)=O | 6.3% (active) |
| Cc1ccccc1S(=O)(=O)Cc1ccc(C(=O)NCCN2CCCCC2C)o1 (stereo unspecified) | -0.3% |
| CCN(CC(=O)NCc1ccc(Cl)cc1)C(=O)CSc1ccccc1 | 0% |
| COc1ccccc1C(=O)C(O)c1ccccc1OC (stereo unspecified) | 0.1% |
| O=C(NCc1cccnc1)c1ccc(CS(=O)(=O)c2ccc(Br)cc2)o1 | -0.2% |
| Cc1cccc(C)c1NC(=O)N1CC=C(n2c(=O)[nH]c3ccccc32)CC1 | 0.1% |
| O=C(Nc1nncs1)c1cccc(S(=O)(=O)N2CCCCC2)c1 | -0.2% |
| O=C(CN(c1cc(C(F)(F)F)ccc1Cl)S(=O)(=O)c1ccccc1)NCc1cccnc1 | 0.2% |
| O=C(NCc1cccs1)C(=O)NCC1OCCCN1S(=O)(=O)c1ccc(F)cc1 (stereo unspecified) | 0% |
| COc1cc(OC)cc(C(=O)NC(=S)N2CCN(c3ccc(C(F)(F)F)cc3[N+](=O)[O-])CC2)c1 | 0.3% |
| C[C@H](CO)N1C[C@H](C)[C@H](CN(C)CC2CC2)Oc2ccc(NC(=O)CCN3CCOCC3)cc2C1=O | 0.2% |
| O=C(NCC(=O)N(Cc1cccs1)C(C(=O)NC1CCCCC1)c1ccco1)c1cccs1 (stereo unspecified) | 0.5% |
| O=S(=O)(c1ccc2ccccc2c1)N1CCN(S(=O)(=O)N2CCOCC2)CC1 | 0.1% |
| Cc1cc(C)c(NC(=S)N2CCCC2C(=O)O)c(C)c1 (stereo unspecified) | 0.5% |
| Cc1cc(C)c2[nH]c(=O)c(CN(Cc3ccccc3)C(=S)NCCCN(C)C)cc2c1 | 8.7% (active) |
| CCNC(=O)NC(=O)C(C)OC(=O)c1cc(S(=O)(=O)N2CCCCCC2)ccc1OC (stereo unspecified) | 0% |
| COc1ccccc1N1CC(C(=O)Nc2nnc(SCC(=O)NCC3CCCO3)s2)CC1=O (stereo unspecified) | -0.1% |
| Cc1cc(=O)oc(C)c1C(=O)NC1CC(C)(C)NC(C)(C)C1 | -0.1% |
| COCCCC1CCN(C(=O)C2CCC(=O)N(C3CCCCCC3)C2)CC1 (stereo unspecified) | -0.3% |

| SMILES | activation |
| --- | --- |
| CC(C)C(=O)NCC(c1cccs1)S(=O)(=O)c1ccc(F)cc1 (stereo unspecified) | 6.9% (active) |
| COc1cccc(C(=O)Nc2nnc(S(=O)(=O)N3CCOCC3)s2)c1 | -0.1% |
| Cc1ccc(-c2ccc(CN3C(C(C)C)C(=O)N(Cc4cn(CCC5OCCCO5)nn4)CCS3(=O)=O)cc2)cc1 (stereo unspecified) | 0.4% |
| c1ccc2c(NC3C4CC5CC(C4)CC3C5)nc(N3CCOCC3)nc2c1 (stereo unspecified) | 0.7% |
| O=S(=O)(N1CCCCC1)N1CCNCC1 | 0% |
| OC(CN=c1sc2ccccc2n1CC(O)COc1ccccc1)COc1ccccc1 (stereo unspecified) | 0.6% |
| CCN(CC)C(=O)C1=C(C)N(Cc2ccc(OC)cc2)C(=O)C(CC(=O)NCc2ccco2)C1 (stereo unspecified) | -0.1% |
| O=C(c1cccnc1)N(c1cc2sc(=O)oc2c2ccccc12)S(=O)(=O)c1ccccc1 | 8.9% (active) |
| CC(=O)N1CSCC1C(=O)O (stereo unspecified) | 0.1% |
| COc1cccc(NC(=O)N(C)C[C@@H]2Oc3ncc(Br)cc3C(=O)N([C@@H](C)CO)C[C@H]2C)c1 | 0.2% |
| CC(C)OC(=O)CN1C(=O)C(=O)c2ccccc21 | 14.6% (active) |
| CNC(=O)COc1ccc(S(=O)(=O)Nc2ccccc2)cc1 | 0.1% |
| Cc1nnc(NC(=O)CCC(=O)N2CCC(C)CC2)s1 | -0.2% |
| COCCn1c(SCC(=O)c2[nH]c(C)c(C(C)=O)c2C)nc2ccccc2c1=O | 0% |
| O=C(Nc1nnc(-c2ccccc2)o1)c1cccc(S(=O)(=O)N2CCOCC2)c1 | 0.3% |
| CC(C)(C)OC(=O)N1CCC(C(=O)NNC(=O)c2ccc(Cl)cc2Cl)CC1 | 0.1% |
| O=C1C(=O)N(c2ccccc2)c2ccccc21 | 2.6% |
| C[N+]1(CC(O)COc2ccccc2)CCN(C(=O)c2ccc([N+](=O)[O-])cc2)CC1 (stereo unspecified) | -0.2% |
| O=C(Nc1nnc(S(=O)(=O)N2CCCCCC2)s1)c1cccc(Br)c1 | -0.2% |
| O=C(NC(c1ccc(-c2ccccc2)cc1)c1cnccn1)C1CCN(CCOc2ccc(Cl)cc2Cl)CC1 (stereo unspecified) | 7.1% (active) |
| COc1ccccc1C1SCCN1C(=O)c1ccc([N+](=O)[O-])cc1 (stereo unspecified) | 6.9% (active) |
| O=C(CCNS(=O)(=O)c1ccc(Br)s1)NCc1ccccc1Cl | 0.5% |
